Source: PubChem BioAssay
Shown are actives, neighbours in structure and some others; about 3.2% of the full set was active somewhere.
DNA Pol III inh – qHTS Assay for Inhibitors of DNA Polymerase III Holoenzyme System | AID 603, 2007 | reconstituted DNA polymerase III holoenzyme replication, biochemical | hit rate 0.25% among 71,000 | Potency, µM (series often up to 57.1 µM), without a hit: top-dose activity change, negative = inhibition; further: potency means the concentration at half of the fitted maximal effect; on the % scale 0 is the no-effect control and ±100 the full control effect
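Reconstituted *E. coli* holoenzyme (0.35 nM Pol III, 1 nM beta, 154 nM SSB, 2 nM primase) was preincubated with compound for 15 min at RT. Synthesis on 1.4 nM ssM13Gori ran 35 min, then was stopped with PicoGreen/EDTA and read as dsDNA fluorescence.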
BRCT PPI green – qHTS Assay for Inhibitors of BRCT-Phosphoprotein Interaction (Green Fluorophore) | BRCA1 BRCT-phosphopeptide binding, green fluorescence polarization | hit rate 0.05% among 75,000 | Potency, µM (series often up to 76.9 µM), inactives show at the highest dose activity change, negative = inhibition, actives largely listed as inhibitors;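 further: potency means the concentration at half of the fitted maximal effect; plate controls were peptide without protein for full effect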
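Fluorescence polarization: His-tagged BRCT (~35 kDa BRCA1 C-terminus, 250 nM) bound to 100 nM fluorescein-labeled phosphorylated 10-aa BACH1 peptide, pH 7.3 phosphate buffer with DTT and Tween 20. Compounds incubated 12 min at room temperature; inhibition read as lowered polarization.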
TSHR agonist – qHTS Assay for Agonists of the Thyroid Stimulating Hormone Receptor; hit rate 0.48% among 73,000; AID 926, 2007; HEK293-CNG-TSHR cells (CNG channel as cAMP sensor), membrane potential dye, cAMP; Potency, µM (doses to about 57.1 µM), for inactives: top-dose activation, actives largely listed as activators; active means well fitted activation curve with a large enough effect in the main read-out, with a control signal flat, not every such curve was filed as active; inconclusive means small, poorly fitted or top-dose-only effect, or a change in a side signal; inactive means no such curve, though single readings can be large or run the other way; % of control where 0% means no effect;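 further: the control signal comes from parental cells without the receptor; potency means the concentration at half of the fitted maximal effect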
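cAMP rise detected as CNG-channel membrane depolarization by fluorescent dye (emission 590 nm), 30 min after compound, following 60 min dye loading containing 100 uM RO 20-1724 at room temperature. Cells: TSHR/CNG HEK 293, with parental CNG HEK 293 as control.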
BRCT PPI red – qHTS Assay for Inhibitors of BRCT-Phosphoprotein Interaction (Red Fluorophore); BRCT-phosphopeptide binding, red fluorescence polarization; Breast cancer type 1 susceptibility protein (Homo sapiens), P38398; hit rate 0.03% among 75,000; Potency, µM (titrated, usually from 76.9 µM), inactives show at the top dose activity change, negative = inhibition, most hits filed as inhibitors; further: on the % scale 0 is the no-effect control and ±100 the full control effect
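Fluorescence polarization: 100 nM His-tagged BRCA1 BRCT with 100 nM TAMRA-labelled phospho-BACH1 decapeptide, phosphate buffer pH 7.3 with 150 mM NaCl, DTT, 0.01% Tween 20; 12 min RT. Binding inhibition seen as FP decrease.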
HEK293 cAMP cs – qHTS Assay for Agonists of the Thyroid Stimulating Hormone Receptor: Activators of Intracellular cAMP Concentrations in Parental HEK 293; parental HEK293 CNG cAMP sensor, membrane potential fluorescence; Potency, µM (top dose mostly 57.1 µM), inactives show at the top dose activation, most hits filed as activators; hit rate 2.5% among 73,000; further: potency means the concentration at half of the fitted maximal effect; % of control where 0% means no effect; nearly all actives have a fitted effect of over 55% in size
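Counterscreen for endogenous-receptor signalling: CNG-channel HEK 293 cells report cAMP rise by membrane depolarization. After 60 min dye equilibration with 100 uM RO 20-1724, compounds incubated 30 min before bottom-read fluorescence at 590 nm.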
YjeE inh – qHTS Assay for Inhibitors of YjeE; tRNA threonylcarbamoyladenosine biosynthesis protein TsaE (Escherichia coli (strain …; purified YjeE enzyme, qHTS inhibition assay; Potency, µM; hit rate 0.05% among 71,000; AID 605, 2007
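Fluorescence polarization of a BODIPY Texas Red–ADP probe (2 uM) bound to purified YjeE (10 uM) was read after 15 min room-temperature incubation with compounds. Loss of polarization marks inhibitors; ADP serves as titrated control.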
* hit, by the source's call; i = inactive; ? = inconclusive; · = no result shown; [ ] = dose if it differs, or a comment. Unless noted, the call rests on the fitted dose curve; in most records, active means well fitted curve in the direction sought with a large enough effect; inconclusive means small, poorly fitted or top-dose-only effect, or another doubt; inactive means no such curve, though single readings can be large; an effect the other way counts as inactive or inconclusive.

SMILES | DNA Pol III inh | BRCT PPI green | TSHR agonist | BRCT PPI red | HEK293 cAMP cs | YjeE inh
O=c1cc(N2CCc3ccccc32)[nH]c(=O)n1-c1ccccc1 | -2% | -2% | -3% | 1% | 10%[2.29 µM] | i
CN(C)c1ncnc2ccc(-c3ccc4c(c3)OCO4)cc12 | -11% | -4% | ? | 0% | 25µM* | i
COc1ccc(OC)c(C2C(C(=O)Nc3ccc(F)cc3)=C(C)Nc3nc(CCCO)nn32)c1 (configuration not stated) | 2% | 0% | -17% | 1% | 11% | i
Cc1nc(NCc2ccccc2)c2nc(-c3ccccc3)n(CCN3CCOCC3)c2n1 | 1% | 1% | ? | 1% | 32µM* | i
Cc1ccc2cc(CN(Cc3cccs3)C(=O)c3ccco3)c3nnnn3c2c1C | -4% | 0% | ? | 0% | ? | i
CC(=O)O[C@@]1(C(C)=O)CCC2C3C=C(Cl)C4=CC(=O)CC[C@]4(C)C3CC[C@]21C (some centres not stated) | · | 1%[3.08 µM] | · | -2% | · | ·
COC(=O)c1ccc(C(NC(=O)OCc2ccccc2)/C(I)=C/[C@@H](C)C(=O)NCC2CC2)cc1 (some centres not stated) | 0% | -2% | ? | 1% | ? | i
c1ccc(-c2noc(CSc3nnnn3-c3ccccc3)n2)cc1 | 3% | -4% | ? | 1% | ? | i
CCC(=O)Nc1nonc1-c1nc2ccccc2n1N(C(=O)CC)C(=O)CC | -4% | 1% | 6%[11.4 µM] | -1% | 9% | i
O=C(Nc1ccccc1N1CCCCC1)c1cccs1 | 3% | 3% | ? | 0% | 25µM* | i
CCN1CCN(C(=O)C2CCN(C(=O)c3cc4sccc4n3CC)CC2)CC1 | 2% | -1% | 6% | 1% | 9% | i
CCCCN(CC)S(=O)(=O)c1cccc2cccnc12 | -3% | 0% | ? | 0% | 20µM* | i
Nn1c(SCC(=O)NC2CCCCC2)nnc1-c1ccccc1 | -3% | 0% | -1% | 0% | 7% | i
CCC(c1nnnn1CCc1ccccc1)N(Cc1ccco1)Cc1cc2cccc(C)c2[nH]c1=O (configuration not stated) | -5% | 2% | ? | -1% | 16µM* | i
CN(C)C(=O)c1ccc(-c2ccc3ncnc(N(C)C)c3c2)cc1 | -3% | 1% | 9% | -2% | 6% | i
COc1cc2c(cc1OC)-c1cc(NC3CCCCCC3)nc(=O)n1CC2 | -10% | 8% | 10µM* | 1% | 19% | i
C=CCn1c(C)cc(C(=O)CSc2nc3ccccc3c(=O)[nH]2)c1C | -4% | 0% | ? | 0% | 25µM* | i
Cc1ccc(-c2nnn(CC(=O)N(CC(=O)NC(C)C)c3cnc4ccccc4c3)n2)o1 | -4% | -1% | 8% | -1% | 4% | i
CN(C)S(=O)(=O)c1ccc(Oc2ccccc2)cc1 | 0% | -1% | 29% | -1% | 23% | i
Cc1cc(C)nc(-n2nc(C)cc2NC(=O)CN2CCCC(C)C2)n1 (configuration not stated) | -5% | 1% | ? | -2% | ? | i
COc1ccc2c(c1)c(=O)oc1cc(OCC(=O)N3CCCC(C)C3)ccc12 (configuration not stated) | -8% | 2% | ? | -1% | 32µM* | i
Cc1nc(C)c(C(=O)C2=C(O)C(=O)N(CCN3CCOCC3)C2c2ccco2)s1 (configuration not stated) | 1% | 0% | · | 2% | 3% | i
CC(C)CCn1c(SCc2ccc(Cl)cc2)nc2c1c(=O)[nH]c(=O)n2C | -8% | -2% | ? | 1% | 10µM* | i
C=C(C)COc1ccc2c(C)c(C)c(=O)oc2c1OCC(=C)C | -3% | 2% | ? | 0% | ? | i
CCN(C(=O)c1cc2cc3ccc(C)cc3nc2o1)c1ccc(OC)cc1 | 0% | 1% | ? | 0% | 40µM* | i
SMILES | DNA Pol III inh | BRCT PPI green | TSHR agonist | BRCT PPI red | HEK293 cAMP cs | YjeE inh
Cc1cc(C)c(OCC(=O)Nc2ccccc2N2CCOCC2)c(C)c1 | -8% | 1% | ? | 0% | ? | i
C1CCC2=NCCCN2CC1 | -6% | -2% | -11% | -2% | -5% | i
CC(C)=NO[C@@H](C)CN1CCCc2nc(C)c(C)cc21 | · | -4%[15.4 µM] | -4%[11.4 µM] | -2%[15.4 µM] | 4%[11.4 µM] | ·
Cn1cc(/C(Cc2ccccc2)=N\O)c2ccccc21 | -3% | 3% | 20µM* | -1% | 29% | i
COc1cccc(OC)c1-c1nn2c(-c3cc(-c4ccccc4)n[nH]3)nnc2s1 | 13µM* | 32% | 4% | -13% | 27% | ?
CCOC(=O)c1cccc(NC(=O)CSc2nnc(C3CCCCC3)n2CC)c1 | 6% | 1% | ? | -2% | 25µM* | i
COc1cccc(N2C(=O)c3ccncc3C2=O)c1 | 1% | -2% | 3% | -2% | 14% | i
CCOc1ccc2c(ccc(/C=C\c3cc(C)c4cccnc4c3O)[n+]2C)c1 | 3.2µM* | 1%[15.4 µM] | 0%[11.4 µM] | -1%[15.4 µM] | 12%[11.4 µM] | i
O=C1C[C@@H](O)[C@@H](O)[C@H]2[C@@H]3C(=O)N(C[C@@H]4CCCO4)C(=O)[C@@H]3CC[C@H]12 | · | -4%[15.4 µM] | -5%[11.4 µM] | 1%[15.4 µM] | -3%[11.4 µM] | ·
CNc1ncnc2ccc(-c3ccccc3C)cc12 | -4% | 0% | ? | 0% | 2µM* | i
Cc1ccc(-c2nnn(CC(=O)Nc3cccc4cccnc34)n2)o1 | -4% | 26% | ? | 2% | 25µM* | i
O=C1C2=C(Nc3ccccc3SC2c2ccco2)c2ccccc21 (configuration not stated) | 0% | -2% | 2µM* | -1% | -23% | i
COC(=O)c1ccccc1NC(=O)C(C)Oc1ccccc1 (configuration not stated) | 3% | 0% | ? | -1% | ? | i
COc1cc(-c2noc(-c3cccs3)n2)cc(OC)c1OC | -10% | -1% | 19% | -2% | 15% | i
CCOc1ccc(Br)cc1-c1noc(-c2cccs2)n1 | -1% | -2% | 25µM* | 0% | 20% | i
